# Calb FLC = C. albicans growth inhibition with fluconazole, primary screen, CaCi-2 strain, Alamar Blue fluorescence; C. albicans CaCi-2 (fluconazole-resistant clinical isolate) + fluconazole, 48 h; growth inhibition, % (no concentration beside the values); hit rate 0.57% among 300,000;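 active = growth inhibition above about 58% in most replicates, limit read from the data, passing the limit was not always enough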;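 note: all wells also contain fluconazole at 8 µg/ml as a sub-toxic cotreatment; 0% = median of DMSO wells and 100% = median of geldanamycin control wells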
# Rpn11 inh = Rpn11 (PSMD14) deubiquitinase inhibitors, primary screen, biochemical, fluorescence polarization, uHTS; AID 588493, 2011; human 26S proteasome, Ub4-pepOG fluorescence polarization; 20S core pre-blocked with epoxomicin; 26S proteasome non-ATPase regulatory subunit 14 (Homo sapiens), O00487; hit rate 0.59% among 360,000; inhibition, % at 20 µM;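 active = inhibition at 20 µM, scaled to each plate's controls, above about 33%, limit read from the data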
# Target sequence (O00487 whole entry, looked up): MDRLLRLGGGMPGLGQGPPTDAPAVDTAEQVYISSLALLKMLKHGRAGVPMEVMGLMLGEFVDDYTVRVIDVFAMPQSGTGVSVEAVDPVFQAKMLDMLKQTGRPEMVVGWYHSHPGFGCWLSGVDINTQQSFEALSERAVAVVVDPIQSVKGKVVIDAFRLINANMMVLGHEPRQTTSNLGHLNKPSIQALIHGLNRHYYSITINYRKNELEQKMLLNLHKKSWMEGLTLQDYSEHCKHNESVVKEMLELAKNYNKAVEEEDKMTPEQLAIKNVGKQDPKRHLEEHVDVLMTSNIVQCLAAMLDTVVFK
# Rin1 Abl inh = inhibitors of Rin1-Abl protein binding, primary screen, biochemical, TR-FRET; inhibition, % at 7.35 µM; hit rate 0.4% among 360,000; AID 588664, 2011; in the data active = inhibition above about 5%, passing the limit was not always enough
# IDE cell inh = human IDE inhibitors in live cells, primary screen, fluorescence polarization, HEK cells, FAbetaB substrate; hit rate 0.41% among 320,000; inhibition, % at 5.59 µM; FAbetaB cleavage;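 active = percent inhibition above the average of all tested compounds plus 3 SD, set per screening campaign, cut at about 16% in these data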;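 note: IDE supplied by intact live HEK cells; FP after avidin binding of uncleaved biotin substrate so inhibition keeps polarization high; 0% = DMSO wells and 100% = 60 µM reference IDE inhibitor Ii1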
# TPT1 inhibitor = Candida albicans TPT1 enzyme inhibitors, primary screen, biochemical, fluorescence polarization; tRNA 2'-phosphotransferase TPT1 (Candida albicans SC5314); recombinant caTPT1, FP RNA substrate dephosphorylation; inhibition, % at 5 µM; hit rate 0.81% among 300,000;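 active = inhibition above the mean of all tested compounds plus 3 SD, set per screening campaign, cut at about 24% in these data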;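 note: plate controls were DMSO alone for no effect and ferristatin control at 100 nM for full effect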
# IDE cell activ = human IDE activators in live cells, primary screen, fluorescence polarization, HEK cells, FAbeta-B substrate; Insulin-degrading enzyme (Homo sapiens), P14735; FAbeta-B cleavage; 0% vehicle, 100% cell-free pure enzyme wells; activation, % at 5.96 µM; hit rate 0.073% among 340,000; AID 493087, 2011;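 active = activation above the mean of all tested compounds plus 3 SD, set per screening campaign, cut at about 17% in these data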
# caTPT1 confirm = Candida albicans TPT1 inhibitors, confirmation, biochemical, fluorescence polarization, triplicate; hit rate 74% among 2,400; inhibition, % at 5 µM; recombinant caTPT1, RNase T1 coupled; shares compounds with TPT1 inhibitor;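 active = inhibition above the primary screen limit, the mean inhibition of all tested compounds plus 3 SD, cut at about 25% in these data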
# RNase T1 counter = RNase T1 inhibitors, counter-screen for TPT1 inhibitor project, biochemical, fluorescence polarization; shares compounds with TPT1 inhibitor; RNase T1 cleavage, 1536-well; inhibition, % at 5 µM; hit rate 83% among 2,400; AID 2153, 2009;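 active = inhibition above the solvent-only control well mean plus 3 SD, limit set per screening run, cut at about 23% in these data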;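 note: plate controls were DMSO wells with enzyme for no effect and wells without RNase T1 for full effect; inhibitors block cleavage so intact labeled substrate keeps polarization high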
# Target sequence (P00651 whole entry, looked up): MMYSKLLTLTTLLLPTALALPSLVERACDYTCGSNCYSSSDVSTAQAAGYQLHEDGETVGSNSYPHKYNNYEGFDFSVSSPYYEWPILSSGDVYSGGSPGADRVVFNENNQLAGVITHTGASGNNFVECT
# An asterisk follows results filed as active; x = no result given. Shown are actives, neighbours in structure and some others; about 2.3% of the full set was active somewhere.
SMILES,Calb FLC,Rpn11 inh,Rin1 Abl inh,IDE cell inh,TPT1 inhibitor,IDE cell activ,caTPT1 confirm,RNase T1 counter
COC(=O)c1ccccc1NC(=O)CN1CCCCCC1,-1.5,-7.6,-2.4,0.5,1.6,1.1,x,x
Cc1cc2c(cc1C)C(c1cccc([N+](=O)[O-])c1)CC(=O)N2 (configuration not stated),-0.3,-0.5,3.2,4.5,52.9*,-0.9,18.7,31.6*
CN1CCc2c(sc3c2C(=O)NC(c2ccc(-c4cccc(Cl)c4)o2)N3)C1 (configuration not stated),-0.9,x,-7.4,15.3,115.0*,-20.4,111.0*,116.5*
CN(C)c1ccc(/C=C(\NC(=O)c2ccccc2)C(=O)NCc2cccnc2)cc1,7.9,37.3,-2.6,-0.7,50.6*,-0.2,68.0*,83.7*
COc1ccc(CNC(=O)C[C@H]2C[C@H](C(=O)N3CCCCC3)[C@@]3(C)c4[nH]c5ccc(Cl)cc5c4CCN3C2=O)cc1OC,x,0.4,-0.2,x,x,1.5,x,x
CCN(CC)S(=O)(=O)c1ccc(C(=O)/C=C/c2ccc(-c3ccc([N+](=O)[O-])cc3)o2)cc1,-4.3,33.9,0.9,0.9,29.9*,4.7,48.8*,53.0*
CN(C)S(=O)(=O)c1cccc(NC(=S)N/N=C/c2cc(Br)ccc2O)c1,81.0*,x,-0.9,11.9,25.1*,-25.3,53.2*,59.3*
CN(C)S(=O)(=O)c1ccc(Cl)c(C(=O)OCC(=O)NC(=O)c2cccn2C)c1,4.9,6.9,-3.9,-1.0,125.0*,-0.7,9.7,12.2
Cc1nnc(N2CCOCC2)c2nn(-c3cccc(Cl)c3)c(C)c12,9.9,x,-2.5,6.3,27.7*,3.7,68.6*,76.5*
O=C(CN1C(=O)S/C(=C/c2ccc(N3CCOCC3)cc2)C1=O)N1CCOCC1,0.1,x,-11.8,9.3,40.3*,1.6,61.2*,72.7*
CCN(CC)c1ccc2cc(/C(N)=N/NC(=O)c3cccs3)c(=O)oc2c1,14.6,x,x,10.1,87.1*,x,108.0*,111.6*
O=C(NCc1nnnn1-c1ccc(F)cc1)c1cc2ccccc2o1,x,-1.3,-1.2,x,x,x,x,x
CCn1ncc(Br)c1C(=O)Nc1cc(C)cc(C)c1,38.2,4.9,-0.5,1.2,34.2*,-0.8,6.8,13.0
O=C(O)CCCCCN1C(=O)/C(=C\c2ccc(-c3ccc(Cl)cc3)o2)SC1=S,-3.7,x,-3.3,-2.5,27.2*,7.3,65.2*,80.5*
O=C(Nc1ccn(CCCNCC2CCCCC2)c(=O)n1)OCc1ccccc1,x,-14.1,-0.4,x,x,x,x,x
Cc1cc(=O)oc2cc(OCc3ccc(C(=O)OCC(=O)N(C)C4CCS(=O)(=O)C4)cc3)ccc12 (configuration not stated),3.6,1.5,0.9,3.7,-0.6,-4.8,x,x
COc1cc([N+](=O)[O-])ccc1-c1ccc(/C=N/NC(N)=O)o1,1.0,x,-5.7,2.8,51.2*,2.8,58.3*,67.9*
CCN(CC)c1ccc2cc(C(=O)Nc3ccccn3)c(=O)oc2c1,7.4,-26.5,-2.7,7.0,134.6*,-16.1,109.2*,111.6*
CSc1ccc(C2NC(=O)c3c(sc4c3CCN(C)C4)N2)cc1 (configuration not stated),-3.7,x,-2.8,10.7,104.8*,-16.3,96.6*,101.2*
CCN(Cc1ccccc1)c1ccc(/C=C(\C#N)c2ccccn2)cc1,6.0,32.8,-1.7,7.6,67.4*,-2.6,45.7*,49.9*
O=C(NCCOc1ccccc1F)C1CC(=O)N(Cc2ccccc2)C1 (configuration not stated),x,-1.6,5.8,2.8,x,1.2,x,x
COc1ccccc1C(=O)Nc1ccc(C(=O)N2CCCC2)cc1,-2.8,3.1,7.5,5.7,-3.1,4.6,x,x
NS(=O)(=O)c1ccc(NC(=O)Nc2ccc(S(N)(=O)=O)cc2)cc1,0.1,-7.9,0.3,1.4,5.9,x,x,x
O=C(Nc1ccc(S(=O)(=O)Nc2ncccn2)cc1)C1=COCCO1,7.4,16.6,0.4,-2.3,10.7,7.7,x,x
Cc1ccc(SC(C)C(=O)NCc2ccncc2)cc1 (configuration not stated),-5.5,-6.6,0.7,7.5,113.6*,-16.6,6.3,6.9
SMILES,Calb FLC,Rpn11 inh,Rin1 Abl inh,IDE cell inh,TPT1 inhibitor,IDE cell activ,caTPT1 confirm,RNase T1 counter
O=C(C[n+]1cccc2ccccc21)c1ccc(NC(=O)c2ccccc2)cc1,-11.1,x,2.0,4.0,39.5*,-3.9,28.0*,41.1*
Cc1ccccc1NC(=O)CSc1nnc2ccc(-c3ccncc3)nn12,-1.1,-1.8,-1.6,-2.1,-2.1,0.3,x,x
CCN(C(=O)CSc1nc2ccc([N+](=O)[O-])cc2s1)c1c(N)n(Cc2ccccc2)c(=O)[nH]c1=O,x,-3.0,-2.2,x,x,5.5,x,x
CCOc1cccc2c1OC(c1cc(OC)c(OC)c(OC)c1)N1N=C(c3ccc(C)o3)CC21 (configuration not stated),25.2,x,2.0,2.5,114.5*,-5.0,10.3,15.3
CNc1ccc(Br)cc(C(=O)/C=C/c2ccc(Cl)cc2Cl)c1=O,21.8,37.7,3.3,-5.3,68.9*,-4.3,58.2*,72.1*
CCOC(=O)c1c(CC(C)C)csc1/N=C/C1C(=O)CCCC1=O,3.6,14.1,-1.6,1.0,126.2*,3.7,14.6,20.0
CC1=C(C#N)C2(O)C(=O)c3ccccc3C2(O)N1 (configuration not stated),-5.8,-3.9,-1.6,2.3,0.7,5.2,x,x
COc1ccc(NC(=O)COC(=O)c2ccc3c(c2)OCO3)c(OC)c1,x,-1.4,3.3,1.0,x,8.0,x,x
COc1cccc(/C=N/N2CCOCC2)c1O,0.2,7.1,0.7,2.5,0.7,6.8,x,x
COc1ccc(N=Nc2ccc(O)c3ncccc23)cc1,2.5,7.7,0.5,8.9,-0.8,-8.6,x,x
CSCc1nc2sc(C(=O)Nc3nc(C)cs3)c(C)c2c(=O)[nH]1,-7.6,x,4.4,2.4,32.5*,1.2,39.0*,51.4*
COc1ccc(CNC(=O)C(C)Sc2ccc(C)cc2)cc1 (configuration not stated),-8.9,1.0,1.1,1.5,-2.5,4.5,x,x
Cc1nc2ccccc2c(=O)n1/N=C/c1ccc2ccccc2c1O,-1.9,3.9,-3.2,1.0,54.1*,-0.7,25.9*,34.5*
